{"source": "PubChem BioAssay AID1489", "about": "(National Center for Advancing Translational Sciences (NCATS), 2009)", "note": "Inconclusive results are not listed. Calls of active or inactive are those of the source. Calls follow the shape of the dose curve; as a rule, active = well fitted antagonist curve with a large enough effect in the main read-out, with a control signal flat; inconclusive = small, poorly fitted or top-dose-only effect; inactive = no such curve, though single readings can be large or run the other way."}
{"biological_target": "Neuropeptide S receptor (Homo sapiens) (UniProt Q6W5P4)", "sequence (Q6W5P4 whole entry, looked up)": "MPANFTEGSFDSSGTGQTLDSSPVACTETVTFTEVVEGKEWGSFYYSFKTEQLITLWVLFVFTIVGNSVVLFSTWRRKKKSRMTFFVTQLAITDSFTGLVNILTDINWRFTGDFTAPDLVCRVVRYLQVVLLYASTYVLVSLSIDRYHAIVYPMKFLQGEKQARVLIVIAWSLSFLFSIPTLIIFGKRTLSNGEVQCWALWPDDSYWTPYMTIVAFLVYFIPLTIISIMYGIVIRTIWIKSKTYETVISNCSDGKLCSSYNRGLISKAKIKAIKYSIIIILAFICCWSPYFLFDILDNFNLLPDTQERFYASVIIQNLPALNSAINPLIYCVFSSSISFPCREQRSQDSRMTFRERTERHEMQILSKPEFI", "assay": "Confirmation Concentration-Response Assay for Antagonists of the Neuropeptide S Receptor: Calcium Signal Transduction", "settings": "CHO-NPSR cells, NPS-induced calcium flux, FDSS; series mostly up to 19.3 µM", "from_the_text": "NIH Chemical Genomics Center [NCGC] NIH Molecular Libraries Probe Production centers Network [MLPCN] MLPCN Grant: X01-DA026210-01 Assay Submitter (PI): Heilig, Markus Alexander NCGC Assay Overview: Neuropeptide S receptor (NPSR), previously known as GPR154, is a recently de-orphanized G protein coupled receptor. Its endogenous ligand is the 20 amino acids peptide Neuropeptide S (NPS). […] NPS and its receptor are found in various tissues. Specifically they are highly expressed in brain areas that have been implicated in modulation of arousal, stress and anxiety. Central administration of NPS in mice produces an unusual profile of activity by inducing wakefulness and arousal, while at the same time suppressing anxiety. Therefore, NPSR may represent a novel drug target for the treatment of sleep and anxiety disorders. To identify NPSR antagonists, we developed a cell-based assay with transfected NPS receptor. NPS can stimulate the production of cAMP as well as release intracellular calcium in Chinese hamster ovary cells stably expressing NPS receptor. This change in intracellular calcium can be detected using a calcium indicator dye on a calcium imaging plate reader system (FDSS).\nNCGC Assay Protocol Summary: A Chinese hamster ovary (CHO) cell line stably expressing the NPS receptor (CHO-NPSR) was obtained from Dr. Heilig lab at NIAAA and maintained in F-12 Kaighn's media (Invitrogen, Carlsbad, CA, 21127) supplemented with 10 % FBS, 100 units/ml penicillin, 100 ug/ml streptomycin and 250 ug/ml geneticin at 37C, 5% CO2 in a humidified atmosphere. Before the assay, aliquots of cells were frozen and stored at -135C. The assay was performed on a FDSS-7000 kinetic plate reader in 1536-well format. For both agonist (1-220s) and antagonist (221-400s) phases, the maximums of kinetic fluorescence responses were converted separately into text files using the instrument's software data export utility. Data for agonist response were normalized to the controls for basal activity (DMSO only) and 100% activation (NPS). […] AC50 values were determined from concentration-response data modeled with the standard Hill equation. NPS 1536-well FDSS assay protocol: (1) Frozen CHO-NPSR cells were thaw, washed once with fresh media and resuspended in F-12 Kaighn's media supplemented with 10 % FBS, 100 units/ml penicillin and 100 ug/ml streptomycin. Cells were plated at 3 ul/well (1200 cells) to black, clear-bottom, tissue-culture treated 1536-well plates, and then cultured at 37C, 5 % CO2 for 16 to 30 hours. (2) Add 3 ul of calcium dye (from High Performance PBX Calcium Assay Kit, BD Biosciences). The calcium dye was prepared according to the manufactory's instruction. (3) Incubation at 37C, 5 % CO2 for 60 to 120 min. (4) Load plates to FDSS-7000. The following steps were performed on FDSS-7000. (5) Record fluorescent background (Ex 480 nm, Em 520-560 nm) for 10 s. (6) Add 23 nl/well of compound in DMSO solution. The final titration for each compound was between 0.6 nM and 46 uM. Record agonist response for 210 s. (7) Add 2 ul of stimulation reagent (1X HBSS buffer, 0.1% BSA, 60 nM NPS). Record antagonist response for 140 s. Keywords: MLSMR, MLPCN, NIH Roadmap, qHTS, NCGC, NPS, Neuropeptide S Antagonists"}
{"compound": "Cc1cccc(N2C(=O)NC(=O)/C(=C\\c3cnn(-c4ccccc4)c3)C2=O)c1", "Potency": "10 µM (active)"}
{"compound": "C=CCN1C(=O)/C(=C/c2cccs2)C(=O)NC1=S", "Potency": "11.2 µM (active)"}
{"compound": "C=C1C(=O)O[C@@H]2C[C@@H](C)[C@@H]3C=CC(=O)[C@@]3(C)[C@@H](OC(=O)CC(=O)O[C@H]3[C@@H]4C(=C)C(=O)O[C@@H]4C[C@@H](C)[C@@H]4C=CC(=O)[C@]43C)[C@H]12", "Potency": "0.0891 µM (active)"}
{"compound": "C[C@H]1CCCC(=O)CCCCCc2cc(O)cc(O)c2C(=O)O1", "Potency": "inactive"}
{"compound": "Cc1cc(C=C2C(=O)NC(=S)NC2=O)c(C)n1-c1ccc2c(c1)OCO2", "Potency": "12.6 µM (active)"}
{"compound": "Cc1c(P(=S)(c2ccccc2)c2ccccc2)[n+]2ccccc2n1C", "Potency": "0.2 µM (active)"}
{"compound": "CNc1ccc2oc(C[C@H]3O[C@@]4(CC[C@H]3C)O[C@H]([C@H](C)C(=O)c3ccc[nH]3)[C@H](C)C[C@H]4C)nc2c1C(=O)O", "Potency": "0.0158 µM (active)"}
{"compound": "CCOC(=O)c1c(-n2c(C)cc(C=C3C(=O)NC(=S)NC3=O)c2C)sc2c1CCCC2", "Potency": "2 µM (active)"}
{"compound": "C=C(C=O)C[C@@H]1C[C@H](O)C2OC3C[C@]4(C)OC5/C=C\\CC6OC7C(CC=CCC6OC5CCCC4OC3CC2O1)OC1CC2OC3CC(=O)OC3C[C@@H](C)C[C@@]2(C)OC1C[C@@H]7C", "note": "(stereo not given in full)", "Potency": "0.501 µM (active)"}
{"compound": "CC(=O)Nc1cc([As](=O)(O)O)ccc1O", "Potency": "inactive"}
